Measured values taken from PubChem BioAssay (NCATS).
Where “and” joins values, the source holds several entries; their conditions need not be identical. Equal values may be shown once. Results filed as inconclusive are left out. Calls of active or inactive are those of the source. The call rests on the fitted dose curve; in most records, active means well fitted inhibition curve with a large enough effect; inconclusive means small, poorly fitted or top-dose-only effect; inactive means flat fitted curve, though single readings scatter.

Assays:
P94_40 = assay: qHTS profiling for inhibitors of Plasmodium falciparum proliferation (AID 504749); conditions: P. falciparum in erythrocytes, SYBR Green DNA, 72 h; series mostly up to 28.7 µM
Procedure, shortened: (§1)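 Three-day growth assay of blood-stage parasites in erythrocytes (0.3% parasitemia, 2.5% hematocrit) at 37 C, 5% CO2, quantified by SYBR Green DNA staining after overnight detergent lysis.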

PAD = assay: as above; conditions: P. falciparum in erythrocytes, SYBR Green DNA, 72 h; series mostly up to 28.7 µM
Procedure, shortened: as §1

PC15 = assay: as above; conditions: P. falciparum in erythrocytes, SYBR Green DNA, 72 h; series mostly up to 28.7 µM
Procedure, shortened: as §1

SC27B = assay: as above; conditions: P. falciparum in erythrocytes, SYBR Green DNA, 72 h; series mostly up to 28.7 µM
Procedure, shortened: as §1

TAB109 = assay: as above; conditions: P. falciparum in erythrocytes, SYBR Green DNA, 72 h; series mostly up to 28.7 µM
Procedure, shortened: as §1

TAB113 = assay: as above; conditions: P. falciparum in erythrocytes, SYBR Green DNA, 72 h; series mostly up to 28.7 µM
Procedure, shortened: as §1

TAB165 = assay: as above; conditions: P. falciparum in erythrocytes, SYBR Green DNA, 72 h; series mostly up to 28.7 µM
Procedure, shortened: as §1

CRL-7250 = normal cell line; assay: Cytotoxic Profiling of Annotated Libraries Using Quantitative High-Throughput Screening (AID 1296008); conditions: Five cell lines viability, CellTiter-Glo ATP luminescence, 48-72 h; max response: stronger effect = lower value; on max response: on the % scale 0 is the no-effect control and ±100 the full control effect
Procedure, shortened: (§2)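 Cytotoxicity was measured as CellTiter-Glo ATP luminescence, read after 10 min at room temperature. Compound treatment of the cells lasted 48 or 72 hr at 37 degrees Celsius in a qHTS format.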

NIH3T3 = assay: as above; conditions: Five cell lines viability, CellTiter-Glo ATP luminescence, 48-72 h; max response: stronger effect = lower value
Procedure, shortened: as §2

MCC-13 = assay: qHTS assay to identify novel small-molecules to repurpose for Merkel cell carcinoma treatment (AID 1296009); conditions: MCC and control cell lines, CellTiter-Glo viability, 72 h; series mostly up to 46 µM
Procedure, shortened: (§3)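 After compound transfer in DMSO, plates were kept 72 hr at 37 degree celsius. Luminescent ATP signal from CellTiter-Glo served as viability measure, normalized against DMSO and no-cell controls.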

MCC-26 = assay: as above; conditions: MCC and control cell lines, CellTiter-Glo viability, 72 h; series mostly up to 46 µM
Procedure, shortened: as §3

MKL-1 = assay: as above; conditions: MCC and control cell lines, CellTiter-Glo viability, 72 h; series mostly up to 46 µM
Procedure, shortened: as §3

PC26 = assay: qHTS profiling for inhibitors of Plasmodium falciparum proliferation (AID 504749); conditions: P. falciparum in erythrocytes, SYBR Green DNA, 72 h; series mostly up to 28.7 µM
Procedure, shortened: as §1

PC49 = assay: as above; conditions: P. falciparum in erythrocytes, SYBR Green DNA, 72 h; series mostly up to 28.7 µM
Procedure, shortened: as §1

W2 = assay: as above; conditions: P. falciparum in erythrocytes, SYBR Green DNA, 72 h; series mostly up to 28.7 µM
Procedure, shortened: as §1

HEK293 = assay: Cytotoxic Profiling of Annotated Libraries Using Quantitative High-Throughput Screening (AID 1296008); conditions: Five cell lines viability, CellTiter-Glo ATP luminescence, 48-72 h; max response: stronger effect = lower value; on max response: on the % scale 0 is the no-effect control and ±100 the full control effect
Procedure, shortened: as §2

HaCat [1] = assay: as above; conditions: Five cell lines viability, CellTiter-Glo ATP luminescence, 48-72 h; max response: stronger effect = lower value
Procedure, shortened: as §2

KB-3-1 = assay: as above; conditions: Five cell lines viability, CellTiter-Glo ATP luminescence, 48-72 h; max response: stronger effect = lower value
Procedure, shortened: as §2

HACAT [2] = assay: qHTS assay to identify novel small-molecules to repurpose for Merkel cell carcinoma treatment (AID 1296009); conditions: MCC and control cell lines, CellTiter-Glo viability, 72 h; at 44.8 µM (top of the series) unless noted
Procedure, shortened: as §3
Further: nearly all actives have a fitted effect of over 60% in size.
Potency means the concentration at half of the fitted maximal effect.

COc1cc(-c2ccc(=O)[nH]n2)ccc1OC(F)F
active: Potency (P94_40) 0.112 µM | Potency (TAB109) 0.0447 µM | Potency (TAB113) 0.0355 µM | Potency (TAB165) 0.282 µM | Potency (CRL-7250) 1.19 µM
inactive: Potency (PAD) | Potency (PC15) | Potency (SC27B) | max response (NIH3T3) -9.32% | Potency (MCC-13) | Potency (MCC-26) | Potency (MKL-1)

CCN(CC)C(=O)/C(C#N)=C/c1cc(O)c(O)c([N+](=O)[O-])c1
inactive: Potency (P94_40) | Potency (PAD) | Potency (PC15) | Potency (PC26) | Potency (PC49) | Potency (SC27B) | Potency (TAB109) | Potency (TAB113) | Potency (W2) | max response (HEK293) -12.8% | max response (HaCat [1]) -5.03% | max response (KB-3-1) 3.63% | Potency (MCC-13) | Potency (MCC-26)

O=C(Nc1ccc(Oc2ccc(Cl)cc2)c(Cl)c1)c1cc(I)cc(I)c1O
inactive: Potency (P94_40) | Potency (PAD) | Potency (PC15) | Potency (PC26) | Potency (PC49) | Potency (SC27B) | Potency (TAB109) | Potency (TAB113) | max response (CRL-7250) -12.5% | max response (HaCat [1]) 1.19% | max response (NIH3T3) 0.252% | Potency (MCC-13) | Potency (MCC-26) | Potency (MKL-1)

NC(=NCCCCCCN=C(N)/N=C(\N)Nc1ccc(Cl)cc1)/N=C(\N)Nc1ccc(Cl)cc1
active: Potency (P94_40) 3.55 µM | Potency (PAD) 3.16 µM | Potency (PC15) 2 µM | Potency (PC26) 3.79 µM | Potency (PC49) 3.16 µM | Potency (SC27B) 0.891 µM | Potency (TAB109) 3.98 µM | Potency (TAB113) 2 µM | Potency (TAB165) 0.794 µM | Potency (W2) 0.849 µM | Potency (HEK293) 7.5 µM and 7.31 µM | Potency (KB-3-1) 8.2 µM | Potency (MCC-13) 26.6 µM | Potency (MKL-1) 6.68 µM

CC(C)=CCC1C(=O)N(c2ccccc2)N(c2ccccc2)C1=O
inactive: Potency (PC15) | Potency (PC49) | Potency (TAB109) | max response (CRL-7250) -25.1% | max response (KB-3-1) -9.06% | max response (NIH3T3) -29% | Potency (MCC-13)

COc1cc(C=C2CCC/C(=C\c3ccc(O)c(OC)c3)C2=O)ccc1O
active: Potency (CRL-7250) 15 µM | Potency (NIH3T3) 16.8 µM | Potency (MCC-13) 26.6 µM | Potency (MKL-1) 4.22 µM

O=c1c(-c2ccccc2)c1-c1ccccc1
active: Potency (PC26) 12 µM | Potency (SC27B) 11.2 µM | Potency (TAB165) 10 µM | Potency (W2) 15.1 µM | Potency (HEK293) 23.7 µM | Potency (MKL-1) 26.6 µM
inactive: Potency (MCC-26)

CN(C)CCCOc1nn(Cc2ccccc2)c2ccccc12
active: Potency (W2) 2.28 µM
inactive: Potency (P94_40) | Potency (PAD) | Potency (PC15) | Potency (PC49) | Potency (SC27B) | Potency (TAB109) | Potency (TAB113) | max response (CRL-7250) 1.45% | max response (HaCat [1]) 3.55% | max response (KB-3-1) -14.4% and -24.2% | Potency (MCC-13) | Potency (MKL-1)

C[C@]12CC[C@H]3[C@@H](CCC4=CC(=O)CC[C@@]43C)[C@@H]1CC[C@@H]2C(=O)CO
inactive: max response (CRL-7250) -11.9% | max response (KB-3-1) -3.06% | max response (NIH3T3) -2.44% | Potency (MCC-13) | Potency (MCC-26) | Potency (MKL-1)

Cc1c(C)n(CCN(C)C)c2ccc(C(=O)OCCN(C)C)cc12
inactive: Potency (P94_40) | Potency (PAD) | Potency (PC15) | Potency (PC26) | Potency (PC49) | Potency (SC27B) | Potency (TAB109) | Potency (TAB113) | Potency (TAB165) | outcome (HaCat [1]) | max response (KB-3-1) 2.08% | outcome (HACAT [2]) | Potency (MCC-13) | Potency (MCC-26) | Potency (MKL-1)
active: Potency (NIH3T3) 7.5 µM

CN=C(NC#N)NCCSCc1csc(N=C(N)N)n1
inactive: Potency (P94_40) | Potency (PAD) | Potency (PC15) | Potency (PC26) | Potency (PC49) | Potency (SC27B) | Potency (TAB113) | Potency (TAB165) | Potency (W2) | max response (CRL-7250) 1.65% | max response (HaCat [1]) 3.38% | max response (NIH3T3) 4.93% | Potency (MCC-13) | Potency (MCC-26) | Potency (MKL-1)
